B2AR ag: beta2AR agonists driving receptor internalization, primary screen, cell-based, FAP fluorogen, flow cytometry | Beta-2 adrenergic receptor (Homo sapiens), P07550 | response, % (concentration not given with the values) | Am2.2-beta2AR cells | 0.43% of 340,000 active;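 active means response above a set limit, near 3 SD of response in nonfluorescent compounds, cut at about 42% in these data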
Target sequence (P07550 whole entry, looked up): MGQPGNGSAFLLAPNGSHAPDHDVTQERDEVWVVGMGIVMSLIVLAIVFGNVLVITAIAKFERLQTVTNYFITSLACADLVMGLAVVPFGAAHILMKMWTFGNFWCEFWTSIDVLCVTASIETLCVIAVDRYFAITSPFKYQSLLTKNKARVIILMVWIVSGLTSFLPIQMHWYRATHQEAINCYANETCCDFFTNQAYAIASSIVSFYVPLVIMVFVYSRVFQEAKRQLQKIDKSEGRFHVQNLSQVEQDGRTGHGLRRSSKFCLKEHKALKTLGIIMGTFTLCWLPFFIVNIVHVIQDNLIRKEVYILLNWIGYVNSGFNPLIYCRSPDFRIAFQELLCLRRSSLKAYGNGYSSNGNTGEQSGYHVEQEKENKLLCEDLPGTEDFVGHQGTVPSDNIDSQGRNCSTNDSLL
NOD2 RIPK2 PPI: NOD2-RIPK2 binding disruptors in cells, primary screen, fluorescence, CHO cells, BLA complementation | inhibition, % at 4.98 µM | CCF4 ratio | 0.38% of 360,000 active; in the data active means inhibition above about 21%;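 further: 0% = vehicle only and 100% = reference blocker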
ABHD5 PLIN5 PPI: ABHD5-PLIN5 interaction inhibitors, primary screen, cell lysate, split luciferase complementation, luminescence | Perilipin-5 (Homo sapiens) + 1-acylglycerol-3-phosphate O-acyltransferase ABHD5 (Homo … | Split G. princeps luciferase complementation, 4 h | inhibition, % at 4 µM | 0.78% of 360,000 active | AID 602281, 2012;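 active means inhibition above the mean inhibition across every tested compound plus 3 SD, cut at about 22% in these data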;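 further: 0% = DMSO only wells and the 100% control is not disclosed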
Exocytosis inh: LAMP-1 surface exposure blockers, TALL-104 cells – cell-based, flow cytometry, MLPCN library, primary screen. inhibition, % at 10 µM. AID 651702, 2012. TALL-104 LAMP-1 surface exposure; cells stimulated with thapsigargin and PMA. 0.66% of 360,000 active;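 active means inhibition above about 55%, limit read from the data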
TLR4-MyD88 BLA: inhibitors of TLR4-MyD88 association in cells, primary screen, cell-based, HeLa CL3-4, BLA complementation, FRET ratio; Toll-like receptor 4 (Homo sapiens) + Myeloid differentiation primary response protein …; HeLa CL3-4 TLR4/MyD88 BLA complementation; inhibition, % at 8.4 µM; 0.18% of 200,000 active; AID 861, 2007; in the data active means inhibition above about 25%;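 further: 0% = vehicle and 100% = reference inhibitor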
TLR9-MyD88 inh: inhibitors of TLR9-MyD88 association in cells, primary screen, cell-based, CHO, BLA complementation, fluorescence; 0.21% of 340,000 active; Toll-like receptor 9 (Homo sapiens) + Myeloid differentiation primary response protein …; inhibition, % at 4.98 µM; CCF4 FRET ratio;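 active means inhibition above the mean over all tested compounds plus 3 SD, cut at about 21% in these data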;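 further: 0% = DMSO only wells and 100% = clavulanate BLA inhibitor control wells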
ABHD5-PLIN5 conf: ABHD5-PLIN5 interaction inhibitors, confirmation, biochemical, luminescence; AID 651612, 2012; shares compounds with ABHD5 PLIN5 PPI; inhibition, % at 4 µM; 67% of 2,200 active; in the data active means inhibition above about 23%;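 further: 0% = DMSO vehicle wells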
HNF4 split-luc: HNF4 dimerization inhibitors, counter-screen for ABHD5-PLIN5 interaction inhibitor project, biochemical, split-luciferase complementation, luminescence; shares compounds with ABHD5 PLIN5 PPI; inhibition, % at 4 µM; 77% of 2,200 active; AID 651674, 2012;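 active means mean inhibition across replicate wells exceeding the computed hit threshold, cut at about 13% in these data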;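 further: light from luciferase halves that rejoin when HNF4 fusion proteins dimerize; 0% = DMSO only wells and the 100% control is not given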
NOD2 RIPK2 conf: NOD2-RIPK2 binding disruptors, retest, confirmation, fluorescence, CHO cells, BLA complementation, triplicate; shares compounds with NOD2 RIPK2 PPI; CCF4 FRET; inhibition, % at 4.98 µM; 70% of 1,200 active; AID 624370, 2012;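 active means mean inhibition across replicates above a set limit taken from the earlier primary screen, cut at about 21% in these data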;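 further: 0% = DMSO-only wells and the high end = clavulanate BLA-blocked wells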
NOD2 BLA counter: hits BLA reporter in NOD2-RIPK2 inhibitor counterscreen; shares compounds with NOD2 RIPK2 PPI; CHO BLA reporter, CCF4 FRET ratio; inhibition, % at 4.98 µM; 57% of 1,200 active;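 active means mean inhibition above the low-control mean inhibition plus three low-control SD, cut at about 11% in these data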;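 further: 0% = DMSO only wells and 100% = clavulanate high control wells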
The depositor's hits bear a star. A selection: hits, their analogues and other compounds. The true share with any hit is near 2%.

How did O=C1C=CC(O)C2(CO)OC12 (configuration not stated) do in these assays?
NOD2 RIPK2 PPI: 9; ABHD5 PLIN5 PPI: 67*; Exocytosis inh: 0; TLR9-MyD88 inh: 0; ABHD5-PLIN5 conf: 91*; HNF4 split-luc: 91*

Results for C=C(CN(C)C)C(=O)c1ccc(OC2OC(COC(C)=O)C(OC(C)=O)C(OC(C)=O)C2OC(C)=O)cc1 (configuration not stated) ?
B2AR ag: 25; NOD2 RIPK2 PPI: 27*; ABHD5 PLIN5 PPI: 39*; Exocytosis inh: 3; TLR9-MyD88 inh: 8; ABHD5-PLIN5 conf: 99*; HNF4 split-luc: 106*; NOD2 RIPK2 conf: 74*; NOD2 BLA counter: 24*

How did COc1ccc(N(CC(=O)Nc2ccc(OC)cc2OC)S(=O)(=O)c2ccccc2)cc1 do in these assays?
B2AR ag: -6; NOD2 RIPK2 PPI: -7; ABHD5 PLIN5 PPI: 1; Exocytosis inh: -2; TLR4-MyD88 BLA: -2; TLR9-MyD88 inh: -9

What do the screens show for `CSc1nc(=O)[nH]nc1Sc1ccccc1`?
NOD2 RIPK2 PPI: 14; ABHD5 PLIN5 PPI: 33*; Exocytosis inh: -5; TLR9-MyD88 inh: 10; ABHD5-PLIN5 conf: 48*; HNF4 split-luc: 53*

What do the screens show for `CCN(CC(=O)Nc1c(F)cccc1F)C(=O)CSCC(=O)Nc1ccc(OC)cc1`?
B2AR ag: 0; NOD2 RIPK2 PPI: -7; ABHD5 PLIN5 PPI: 26*; Exocytosis inh: -1; TLR9-MyD88 inh: 0; ABHD5-PLIN5 conf: 3; HNF4 split-luc: -5

How did CCOC(=O)[C@]12CCC=C1N(Cc1ccc(Cl)cc1Cl)C(=O)[C@H](CC(=O)NCc1cccs1)C2 do in these assays?
NOD2 RIPK2 PPI: -10; ABHD5 PLIN5 PPI: 3; Exocytosis inh: 8

What do the screens show for `CCCn1nc2cc(C(=O)NCCc3ccc(C)cc3)ccc2c1OCC`?
B2AR ag: 0; NOD2 RIPK2 PPI: 8; ABHD5 PLIN5 PPI: -2; Exocytosis inh: -2; TLR4-MyD88 BLA: 2; TLR9-MyD88 inh: 5

How did C#CCN(C[C@@H]1[C@@H](OC(=O)NCCCCCC)[C@@H](OC(=O)NCCCCCC)Cn2c(=O)ccc(=O)n21)S(=O)(=O)c1ccc(C)cc1 do in these assays?
NOD2 RIPK2 PPI: 5; ABHD5 PLIN5 PPI: 34*; Exocytosis inh: -20; TLR9-MyD88 inh: 2; ABHD5-PLIN5 conf: 56*; HNF4 split-luc: -4

What do the screens show for `C=CCNc1sc(C(=O)c2ccccc2)c(N)c1C#N`?
B2AR ag: -6; NOD2 RIPK2 PPI: -10; ABHD5 PLIN5 PPI: -2; Exocytosis inh: -1; TLR4-MyD88 BLA: -6; TLR9-MyD88 inh: -6

What do the screens show for `O=C(COC(=O)c1cccc(OC(F)F)c1)Nc1ncccn1`?
B2AR ag: -3; NOD2 RIPK2 PPI: -6; ABHD5 PLIN5 PPI: -6; Exocytosis inh: 13; TLR9-MyD88 inh: 14

How did C#Cc1cccc(Nc2nc(NCc3ccccc3OC)nc3ccsc23)c1 do in these assays?
NOD2 RIPK2 PPI: -3; ABHD5 PLIN5 PPI: -5; Exocytosis inh: 11

Results for Cc1[nH]c2ccccc2c1C1=CC(=O)C=CC1=O ?
B2AR ag: 32; NOD2 RIPK2 PPI: 45*; ABHD5 PLIN5 PPI: 49*; Exocytosis inh: 2; TLR9-MyD88 inh: 16; ABHD5-PLIN5 conf: 46*; HNF4 split-luc: 80*; NOD2 RIPK2 conf: 62*; NOD2 BLA counter: 13*

Results for COc1ccc(N2CCN(c3cc(C)c4ccccc4n3)CC2)cc1 ?
B2AR ag: 3; NOD2 RIPK2 PPI: 0; ABHD5 PLIN5 PPI: 0; Exocytosis inh: -2; TLR4-MyD88 BLA: 4; TLR9-MyD88 inh: -1

Results for CCSc1ccc2c(c1)N(CCCN1CCN(C)CC1)c1ccccc1S2 ?
B2AR ag: 29; NOD2 RIPK2 PPI: -1; ABHD5 PLIN5 PPI: 24*; Exocytosis inh: 34; TLR9-MyD88 inh: -1; ABHD5-PLIN5 conf: 36*; HNF4 split-luc: 8

Results for CCOC(=O)/C(=C/c1ccc(OC(F)F)cc1)C1=Nn2c(nnc2-c2ccc(Cl)cc2)SC1 ?
B2AR ag: 27; NOD2 RIPK2 PPI: -4; ABHD5 PLIN5 PPI: 42*; Exocytosis inh: 0; TLR9-MyD88 inh: -1; ABHD5-PLIN5 conf: 101*; HNF4 split-luc: 91*

Results for COc1ccc(-n2nc3c(N4CCC(C(=O)NCCc5ccco5)CC4)nnc(C)c3c2C)cc1 ?
B2AR ag: 2; NOD2 RIPK2 PPI: 1; ABHD5 PLIN5 PPI: 17; Exocytosis inh: -4; TLR9-MyD88 inh: -5

Results for CC(=O)Nc1ccc(C(=O)N2CCCCC2c2cc(C(=O)Nc3ccccc3Cl)no2)cc1 (configuration not stated) ?
NOD2 RIPK2 PPI: -14; ABHD5 PLIN5 PPI: -3; Exocytosis inh: -3

What do the screens show for `O=C(Nc1cccc(N2C(=O)C=CC2=O)c1)c1cccs1`?
B2AR ag: 53*; NOD2 RIPK2 PPI: 22*; ABHD5 PLIN5 PPI: 30*; Exocytosis inh: 34; TLR9-MyD88 inh: 30*; ABHD5-PLIN5 conf: 48*; HNF4 split-luc: 96*; NOD2 RIPK2 conf: 74*; NOD2 BLA counter: 12*

Bioassay records deposited in PubChem by several laboratories.
